# Measured values from PubChem BioAssay AID588405 (Sanford-Burnham Center for Chemical Genomics, 2011).
# In all, about 360,000 compounds went through this assay and about 6,200 (1.7%) were called active. The list comes from a sample in which actives are over-represented; it also holds similar structures and randomly drawn compounds. A number with no mark means an inactive call.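 Rule for the calls: active = inhibition of at least 50% at 20 µM; inactive = the rest.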
# Assay: Peg3 promoter-driven luciferase inhibitors, primary screen, cell-based, HeLa, luciferase luminescence (AID 588405)
# Settings: HeLa PEG-Prom luciferase reporter, overnight, at 20 µM, stronger effect = higher value
row,Structure (SMILES),inhibition
1,Cc1ccc(NC(=O)[C@H](Cc2ccccc2)NC(=O)CC[C@H]2O[C@@H](n3ccc(=O)[nH]c3=O)[C@H](O)[C@@H]2O)cc1C,4.14%
2,CC1(Cc2cccc(C#N)c2)C(=O)Nc2ccc(-c3cccc(C(F)(F)F)c3)cc21 (stereo unspecified),37%
3,COC(=O)c1c(NC(=O)COc2ccc(Cl)cc2Cl)sc2c1CC(C)(C)NC2(C)C,92.3% (active)
4,COc1cc(CN2CCNC(=O)C2CC(=O)NCCc2ncccc2C)cc(OC)c1 (stereo unspecified),-16.1%
5,COc1ccc(-c2cc(C(=O)NCCCN3CCCC3=O)c3ccccc3n2)cc1OC,-2.28%
6,CCOc1ccc2nc(NC(=O)c3cc([N+](=O)[O-])ccc3N3CCOCC3)sc2c1,61.8% (active)
7,COc1ccc(NC(=O)C2Cc3c(-c4ccc(Cl)cc4)ccnc3O2)cc1 (stereo unspecified),22.6%
8,COCCSc1nnc(NC(=O)c2cc(OC)c(OC)cc2[N+](=O)[O-])s1,7.25%
9,COc1ccc(C(C)C)cc1-c1ccc2nncn2c1,-16.5%
10,CC1(C(=O)O)CCN1C(=O)/C=C/c1ccccc1 (stereo unspecified),-2.65%
11,Cc1cc(C(=O)N2CCCC2(C)C(=O)O)c(C)o1 (stereo unspecified),-4.99%
12,CCCC(=O)NC(C)C(c1cccs1)N1CCN(c2ccccc2)CC1 (stereo unspecified),7.84%
13,CC(=NNC(=S)N1CCCCCC1)c1ccccn1,-62.9%
14,CN(C)CCCn1c(=O)n(Cc2ccccc2)c(=O)c2c3c(sc21)CCCCC3,89.8% (active)
15,COC(=O)c1ccc(COc2ccc(/C=C/C(=O)c3ccc(OC)c(CSCC(=O)O)c3)cc2OC)cc1,-5.11%
16,C=C1C2C[C@H](O)C(C)(C)[C@@]2(O)[C@H](O)C[C@]23C[C@@](C)(O)[C@H](CC[C@H]12)[C@H]3O (stereo partly specified),98.4% (active)
17,C=C1C(=O)[C@]23C[C@H]1CCC2[C@@]1(C)C(C[C@@H]3O)[C@](C)(C(=O)O)CC[C@@H]1O (stereo partly specified),3.91%
18,CN(C)C(=S)Nc1ccc(Br)cc1Cl,4.24%
19,CCc1nc2c(OCC(=O)C(C)(C)C)cccn2c1N(C)C(=O)c1ccccc1F,-3.25%
20,CCNC(=O)C1CCCN(C(=O)c2ccc(OC)cc2OC)CC1 (stereo unspecified),-2.59%
21,COc1ccc(-c2n[nH]c3c2CN(C(=O)c2ccc(F)cc2)CC3)cc1,-4.89%
22,NC(=O)COC(=O)c1cc(S(=O)(=O)N2CCN(c3ccccc3)CC2)ccc1Cl,-0.58%
23,O=C(CNC(=O)OCc1ccccc1)Oc1cc2oc(=O)cc(-c3ccccc3)c2cc1Cl,11.5%
24,CCCNC(=O)C1(C)CCN(Cc2csc(-c3ccc(Cl)cc3)n2)C1 (stereo unspecified),-23.7%
25,CC(C)CNC(=O)C1(C)CCCN1C(=O)CSc1ccccc1 (stereo unspecified),-0.74%
26,CC(Sc1nnc(C2CC2)n1C1CC1)C(=O)Nc1ccc(C(N)=O)cc1 (stereo unspecified),0.86%

row,Structure (SMILES),inhibition
1,Cc1cccn2c(=O)c3cc(C(=O)NC4CCCCC4)sc3nc12,-45%
2,O=C(NCc1ccncc1)c1ccc(NS(=O)(=O)c2cccc([N+](=O)[O-])c2)cc1,-13.3%
3,CC(=O)c1cc(CN2CCC(C(=O)Nc3cccc(-c4cscn4)c3)CC2)cs1,2.3%
4,CN(C)C(=O)CCc1ccc2c3c([nH]c2c1)[C@]1(CCC2CCCC2)[C@@H](C(=O)N2CCOCC2)C[C@H](CC(=O)NCc2ccco2)C(=O)N1CC3,0.84%
5,COCCn1c(=S)[nH]c2cc(C(=O)NCCc3ccc(OC)c(OC)c3)ccc2c1=O,17.6%
6,O=C(Oc1ccc(-c2nc(-c3ccccn3)no2)cc1)c1ccccc1,66.5% (active)
7,Cc1ccc(/C=C(\C#N)C(=O)Nc2cccc3ncccc23)o1,-27.1%
8,COc1ccccc1/C=C/C=N/NC(=O)CN1CCN(Cc2ccccc2)CC1,3.31%
9,O=c1c2c3c(sc2n(CCN2CCCC2)c(=O)n1Cc1ccccc1)CCCCC3,-15%
10,CCc1nc2c(OCCc3cccc(OC)c3)cccn2c1N(C)C(=O)c1ccc(C)cc1,5.31%
11,CCc1ccc(CNC(=O)C2CCN(c3nnc(C)c4c(C)n(-c5ccc(C)cc5)nc34)CC2)cc1,99.3% (active)
12,COc1ccc2cc(C(=O)NCC3CCCO3)[nH]c2c1 (stereo unspecified),-95.8%
13,COc1ccc(OC)c(Cc2cnc3nc(N)nc(N)c3c2C)c1,54.3% (active)
14,CCc1ccc2nc(N(CCCN(C)C)C(=O)c3ccc4c(c3)OCCO4)sc2c1,76% (active)
15,COc1ccc(C(=O)N2CCCCC2c2cc(C(=O)Nc3ccc(F)c(Cl)c3)no2)cc1 (stereo unspecified),11.5%
16,CC(C)(C(=O)N1CCC1(C)C(=O)NS(=O)(=O)c1ccc(Br)cc1)c1ccccc1 (stereo unspecified),3.42%
17,COc1cc2[nH]c(=S)n(Cc3ccc(F)cc3)c(=O)c2cc1OC,13.7%
18,c1ccc(C(=NNc2nc3ccccc3s2)c2ccccn2)cc1,60.3% (active)
19,CNc1cnc(-c2cc(OC)c(OC)c(OC)c2)cn1,-13.3%
20,Cc1cc(C(=O)CCl)c(C)n1CC1COc2ccccc2O1 (stereo unspecified),103% (active)
21,CN1CCC(OC(=O)COc2ccc(Cl)cc2Cl)CC1,3.36%
22,COc1ccc(-c2coc3c(C(=O)NC(C)C)cccc23)c(C)c1,10.8%
23,COc1cccc(CN2CCC(C(=O)NC(c3ccc4c(c3)OCO4)c3ccccn3)CC2)c1 (stereo unspecified),-0.88%
24,CCOC(=O)[C@H]1Nc2ccc(Cl)cc2[C@@H]2[C@H]1C1CC(c3ccccc31)N2C(=O)OCc1ccccc1 (stereo partly specified),26.4%
25,COc1cc(Cn2c3ccc(NC(=O)CC(C)c4ccccc4)cc3c(=O)n2C)ccc1F (stereo unspecified),12.9%
